Screening results (PubChem)
This is one part of a sample in which hits are shown more often than they occur.
ST2 inh – blocks human ST2 binding to IL-33; 78,000 compounds, 2.3% hits; AID 1259354; AlphaLISA ST2-Fc/biotin-IL-33 interaction, 1 h; inhibition, % for hits at 17 µM; in the data active = inhibition above about 30%
Target sequence (Q01638 whole entry, looked up): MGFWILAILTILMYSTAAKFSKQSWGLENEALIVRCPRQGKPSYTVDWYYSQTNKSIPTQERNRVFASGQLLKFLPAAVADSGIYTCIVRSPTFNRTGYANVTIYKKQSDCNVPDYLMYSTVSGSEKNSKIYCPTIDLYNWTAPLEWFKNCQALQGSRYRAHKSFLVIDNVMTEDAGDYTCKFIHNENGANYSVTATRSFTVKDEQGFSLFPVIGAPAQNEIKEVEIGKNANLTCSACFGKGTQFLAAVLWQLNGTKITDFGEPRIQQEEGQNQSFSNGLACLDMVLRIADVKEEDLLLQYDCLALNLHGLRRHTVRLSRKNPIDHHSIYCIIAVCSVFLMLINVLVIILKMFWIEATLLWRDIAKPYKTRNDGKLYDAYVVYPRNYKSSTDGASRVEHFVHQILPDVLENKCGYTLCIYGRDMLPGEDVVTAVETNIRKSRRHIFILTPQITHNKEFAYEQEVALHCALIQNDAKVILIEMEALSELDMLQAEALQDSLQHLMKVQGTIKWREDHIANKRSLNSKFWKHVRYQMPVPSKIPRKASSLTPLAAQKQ
* hit, by the source's call; i = inactive.

SMILES | ST2 inh
CC(C)(C)c1[nH]nc2c1C(c1cc(Br)ccc1F)C(C#N)=C(N)O2 (configuration not stated) | i
COc1ccc(S(=O)(=O)N2CCN(c3cc(-c4ccccc4C)ncn3)CC2)cc1Cl | i
Cc1cc(Cl)ccc1OCC(O)CN1CCN(c2ccccc2)CC1 (configuration not stated) | i
O=C(Nc1ccc(F)cc1F)c1cc(-c2ccc(Br)cc2)on1 | i
O=C(c1ccc(NCc2cccnc2)nc1)N1CCCC(c2ccccc2)CC1 (configuration not stated) | i
Cc1ccc2nc(-c3ccc(C)o3)c(Nc3ccc4c(c3)OCCO4)n2c1 | i
COC(=O)[C@@H]1C[C@H](NC(=O)C2(Nc3ccc(C)cc3)CCCC2)CN1C | i
CCCOc1ccc2oc(=O)c3c(c2c1)CCCN3C(=O)CN1CCOCC1 | i
COc1ccc(CN[C@H]2C[C@H]3C(=O)NC[C@@H](CCC(=O)N4CCN(c5ccccn5)CC4)N3C2)cc1 | i
COc1ccc(/C=C(\C#N)c2nc3ccccc3[nH]2)c(OC)c1 | i
O=C(Nc1c(C(=O)Nc2cccc(F)c2)oc2ccccc12)c1ccco1 | i
COC1=C(OC)C(=O)c2ccccc2C1=O | i
O=C(O)c1ccc(O)c(C=Nc2ccc(Br)cc2)c1 | i
O=C(N[C@H]1C[C@H]2C(=O)NC[C@@H](CCC(=O)N3CCN(c4ccccc4)CC3)N2C1)C1CC1 | i
O=C1NC(=Nc2ccccc2)S/C1=C/c1cc(Br)ccc1O | 36%*
O=c1c(-c2ccc(O)cc2)coc2cc(O[C@@H]3O[C@H](CO[C@@H]4OC[C@](O)(CO)[C@H]4O)[C@@H](O)[C@H](O)[C@H]3O)cc(O)c12 | i
O=C(Nc1ccc(F)cc1F)c1cc2ccccc2o1 | i
O=c1cc(-c2ccc(O)cc2)oc2c(C3OCC(O)C(O)C3O)c(O)c(C3OCC(O)C(O)C3O)c(O)c12 (configuration not stated) | i
COc1cc(/C=C2/SC(=Nc3ccccc3)NC2=O)cc(Cl)c1O | 42%*
Cc1cccc(Nc2nc(C)[nH]c2[N+](=O)[O-])c1 | i
CCc1sc(C2C(C(=O)OC)=C(C)NC3=C2C(=O)CCC3)cc1Br (configuration not stated) | i
Cc1ccc(-n2c(SCC(=O)Nc3nccs3)nc3c(c2=O)SCC3)cc1 | i
Cc1ccc(-n2c(=O)n(Cc3ccccc3)c3c(C(N)=O)nc(-c4cccc(Cl)c4)nc32)cc1C | i
Cc1ccc(S(=O)(=O)N2CCSC2c2ccccc2Cl)c(C)c1 (configuration not stated) | i
CC(NC(=O)c1ccc(Cl)cc1)c1ccccc1 (configuration not stated) | i
SMILES | ST2 inh
COc1ccc(-n2c(N)c(C#N)c3nc4ccccc4nc32)cc1 | i
Cc1cccn(CC(=O)c2ccc(-c3ccccc3)cc2)c1=N | i
Cc1ccc(S(=O)(=O)/C=C/C#N)cc1 | i
O=C(Nc1ccc([N+](=O)[O-])cc1Cl)c1cc(I)ccc1Cl | 31%*
CN(C)C(=O)c1ccc2c(c1)N(CC(=O)N1CCN(C3CCCCC3)CC1)C(=O)C1CCCCN21 (configuration not stated) | i
COc1ccc(C(=O)Nc2c3c(nn2-c2ccc(OC)cc2)CS(=O)C3)cc1 (configuration not stated) | i
CCOc1ccc(C2CC(c3ccccc3OC)n3ncnc3N2)cc1 (configuration not stated) | i
COc1ccc(OC)c(-c2c(C#N)c(N)nc(OC)c2C#N)c1 | i
O=C(c1sccc1S(=O)(=O)N1CCCC1)N1C[C@H]2CC=CC[C@H]2C1 | i
O=C(O)CSc1nnnn1-c1ccccc1 | i
Cc1cc(OCC(=O)Nc2ccc(S(N)(=O)=O)cc2)ccc1C(C)C | i
CCCn1cnc2cc(NCc3ccc(OCC)cc3)ccc21 | i
Cc1cc2c3c(C)n(C)c(C)c3c(C)nn2c1 | 54%*
O=C(Nc1cccc(F)c1)c1ccccc1Cl | i
Brc1ccc(-c2noc(COc3ccccc3)n2)cc1 | i
COc1ccccc1CN1CCSCC1 | i
CN(C)c1ccc(/C=C/c2ccnc3ccccc23)cc1 | 43%*
CCCSc1nc2c(c(=O)n1-c1ccc(F)cc1)SCC2 | i
CCOc1ccc(N2C(=O)S/C(=C\c3ccccc3)C2=O)cc1 | i
Cc1cccc(C(=O)Nc2ccc(C(C)C)cc2)c1 | i
O=C(COc1ccccc1[N+](=O)[O-])Nc1cc(Cl)c(Cl)cc1Cl | i
O=C(O)C1=CC(=C(c2ccc(O)c(C(=O)O)c2)c2ccc(O)c(C(=O)O)c2)C=CC1=O | 89%*
COc1ccc(OC)c(NC(=O)c2c(OC)cccc2OC)c1 | 35%*
Cc1ccc2[nH]cc(-c3ncccc3C(=O)N3CCCC3)c2c1 | i
COc1ccccc1-n1cc(C(=O)N[C@@H](C)c2ncccc2C)cn1 | i
SMILES | ST2 inh
Cc1cc(C)nc(N2CCC(O)(CN3CCCC3)CC2)n1 | i
O=C1Nc2ccccc2/C1=C\c1c(Cl)cccc1Cl | i
C/C=C/c1ccc(OCc2ccccc2)c(OC)c1 | i
Cc1ccc(S(=O)(=O)c2ccc(-c3ccc([N+](=O)[O-])cc3)cc2)cc1 | 31%*
COCCCNS(=O)(=O)c1cccc2cccnc12 | i
c1cnc(Oc2ccc(CNC3CCCN(c4nc5ccccc5s4)C3)cc2)nc1 (configuration not stated) | i
O=C(COc1ccc(Br)cc1)Nc1ccc(-c2nc3ncccc3o2)cc1 | 33%*
Cc1ccc(NC(=O)CN(c2ccc(F)cc2)S(C)(=O)=O)cc1Cl | i
COC(=O)[C@@H]1Cc2ncn(Cc3ccc(Cl)cc3)c2CN1Cc1ccc(CO)o1 | i
Cn1c2c(c(=O)n(C)c1=O)C(c1cccc(F)c1)C1=C(N2)c2ccccc2C1=O (configuration not stated) | i
CCc1ccc(N2N=C(C)/C(=C/c3ccc(N(C)C)cc3)C2=O)cc1 | 42%*
C(=Nc1cnc2ccccc2c1)c1c2n(c3ccccc13)CCCN2 | 30%*
O=C(O)CCCC(=O)Nc1ccc(C(=O)O)cc1 | i
Cn1cc(CC(=O)NCC2CCCO2)c2ccccc21 (configuration not stated) | i
COc1ccc(C(=O)Nc2cccc(NC(=O)c3ccccc3Cl)c2)cc1Br | 59%*
CCCCn1cnc2cc(NCc3cccs3)ccc21 | i
COc1ccc(NC2CCCN(C3CCN(c4ccccc4C)CC3)C2)cc1OC (configuration not stated) | 34%*
CCN(CC)C(=O)CC[C@@H]1CNC(=O)[C@@H]2C[C@H](NCc3cccc(Cl)c3)CN12 | i
C#CC(CO)NCc1ccccc1 (configuration not stated) | i
O=S(=O)(N=S(N1CCCCC1)N1CCCCC1)c1ccccc1 | i
CN1C(=O)C(=Cc2cn(CCOc3ccc(F)cc3)c3ccccc23)C(=O)N(C)C1=O | i
COc1ccccc1OCCOc1ccc([N+](=O)[O-])cc1/C=C1/C(=O)N(c2ccccc2)N=C1C | i
Cc1ccccc1-c1c(C(F)(F)F)oc2c(C)c(O)ccc2c1=O | i
CN(C)c1ccc(CN2CCN(c3ccc([N+](=O)[O-])cc3)CC2)cc1 | 51%*
